# In PubChem BioAssay AID1509 (The Scripps Research Institute Molecular Screening Center, 2009):
# Hit rate of the full screen: of about 220,000 compounds, about 770 (0.35%) were called active. The entries come from a sample that favours actives as a whole. Unmarked numbers belong to inactive results. Cut-off read from the data, not from the text of the source: active = activation above about 11%; inactive = the rest.
# Molecular target: Sphingosine 1-phosphate receptor 4 (Homo sapiens) (UniProt O95977)
# Sequence (O95977 whole entry, looked up): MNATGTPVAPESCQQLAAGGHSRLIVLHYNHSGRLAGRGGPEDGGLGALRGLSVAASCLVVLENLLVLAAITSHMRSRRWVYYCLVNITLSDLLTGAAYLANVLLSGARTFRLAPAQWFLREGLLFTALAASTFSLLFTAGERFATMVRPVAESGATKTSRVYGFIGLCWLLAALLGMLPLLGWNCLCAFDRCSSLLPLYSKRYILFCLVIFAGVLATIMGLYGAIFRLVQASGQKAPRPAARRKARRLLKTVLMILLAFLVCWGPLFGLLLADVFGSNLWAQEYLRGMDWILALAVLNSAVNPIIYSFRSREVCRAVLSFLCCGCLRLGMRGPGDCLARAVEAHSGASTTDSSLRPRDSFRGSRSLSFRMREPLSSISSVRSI
# Assay: S1P4 receptor agonists, primary screen, cell-based (AID 1509);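 note: 0% = DMSO vehicle and 100% = reference agonist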
# Settings: S1P4-expressing cell line, agonist reporter assay; at 4.98 µM; hits give high values
row,Compound,activation
1,Cc1cccc(-n2c(O)c(C=NC34CN5CN(CN(C5)C3)C4)c(=O)[nH]c2=O)c1,-0.41%
2,CC(C)N(CC#CCC1(O)c2ccccc2-c2ccccc21)C(C)C,16.1% (active)
3,O=c1[nH]c(CN2CC=C(c3ccccc3)CC2)nc2scc(-c3cccs3)c12,0.84%
4,O=c1[nH]c(=O)n(-c2ccc(F)cc2)c(O)c1C=NCCN1CCCCC1,0.64%
5,NCC(O)c1ccc(O)cc1 (stereo not given),1.71%
